Results filed as inconclusive are left out. Calls of active or inactive are those of the source. Calls follow the shape of the dose curve; as a rule, active = well fitted inhibition curve with a large enough effect; inconclusive = small, poorly fitted or top-dose-only effect; inactive = flat fitted curve, though single readings scatter.

Holding throughout (assay): qHTS profiling for inhibitors of Plasmodium falciparum proliferation (AID 504749); also: nearly all actives have a fitted effect of over 60% in size
Assay [1] deals with CP191. The note with it: P. falciparum in erythrocytes, SYBR Green DNA, 72 h; series mostly up to 28.7 µM. The procedure, abridged:
(§1)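 SYBR Green fluorescence of parasite DNA, read after lysis and overnight dark incubation, measured growth over 72 h in erythrocyte culture at 0.3% parasitemia and 2.5% hematocrit. Data normalised to DMSO and 0.29 uM artemisinin, with plate-drift correction.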

Assay [2] relates to CP194. Particulars: P. falciparum in erythrocytes, SYBR Green DNA, 72 h; series mostly up to 28.7 µM. Summed up:
as §1

For assay [3], the system named is CP201. Particulars: P. falciparum in erythrocytes, SYBR Green DNA, 72 h; series mostly up to 28.7 µM. Summed up: as §1
The test system of assay [4] is CP203. The note with it: P. falciparum in erythrocytes, SYBR Green DNA, 72 h; series mostly up to 28.7 µM. Summed up: as §1
Assay [5] has as its system CP211. The note with it: P. falciparum in erythrocytes, SYBR Green DNA, 72 h; series mostly up to 28.7 µM. Summed up: as §1
The subject of assay [6] is CP215. The note with it: P. falciparum in erythrocytes, SYBR Green DNA, 72 h. Summed up:
as §1

Assay [7] relates to CP192. Particulars: P. falciparum in erythrocytes, SYBR Green DNA, 72 h; series mostly up to 28.7 µM. The procedure, abridged: as §1
The subject of assay [8] is CP217. Particulars: P. falciparum in erythrocytes, SYBR Green DNA, 72 h; series mostly up to 28.7 µM. Summed up:
as §1

For assay [9], the system named is CP237. Particulars: P. falciparum in erythrocytes, SYBR Green DNA, 72 h. Summed up:
as §1

The subject of assay [10] is CP238. The note with it: P. falciparum in erythrocytes, SYBR Green DNA, 72 h; series mostly up to 28.7 µM. Summed up: as §1
Potency is read from the fitted curve at half-maximal effect.

On to `COC1C(OC(=O)/C=C/C=C/C=C/C=C/C(=O)O)CCC2(CO2)C1C1(C)OC1CC=C(C)C` (centres undefined), for which the Potency in [1] was 0.0501 µM (active); in assay [2], 0.536 µM (active); in [3], 7.57 µM (active); in assay [4] it was 2.69 µM (active); in [5], 0.0379 µM (active); in assay [6], 6.01 µM (active).
For the compound `C=CCNC1=C2C[C@@H](C)C[C@H](OC)[C@H](O)[C@@H](C)/C=C(\C)[C@H](OC(N)=O)[C@@H](OC)/C=C\C=C(/C)C(=O)NC(=CC1=O)C2=O`, the Potency is 2 µM (active) in [1]; 4.26 µM (active) in [7]; 4.26 µM (active) in assay [2]; 6.75 µM (active) in assay [3]; 3.79 µM (active) in [4]; 3.79 µM (active) in assay [5]. Also, the Potency in assay [6] is 4.78 µM (active); in assay [8] it was 2 µM (active); in [9] it was 1.26 µM (active); in assay [10], 1.58 µM (active).
For the compound `CCCOc1ccc2nc(NC(=O)OC)sc2c1`, the Potency result in assay [1], in assay [7], in assay [2], in assay [3], in [4] and in assay [5] was “inactive” in each case. Further, the Potency entry in [8] and in [10] was “inactive” in each case.

Values taken from PubChem BioAssay (NCATS).
